Measurements published in the supplement of paper PMC8253809.
Values joined by “and” are separate entries in the source; they are usually repeats but may differ in a detail not shown here. Equal entries are not always repeated.

System: SUDIPGIV (diffuse intrinsic pontine glioma line)
Test: growth inhibition (% activity, log2 RLU normalised to DMSO / staurosporine); higher = more growth inhibition
Conditions: 33 µM
How it was run: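 For each approved drug, the growth-inhibition value is the replicate median of per-plate normalised CellTiter-Glo data. Luminescence was log2-transformed and expressed as % activity between solvent and positive control wells. Drugs were applied in triplicate at a single final concentration of about 33 μM for 7 days at 37 °C, 5% CO2 to pHGG cell lines and H9-derived neural stem cells.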

Q: For `N=C(N)c1ccc(OCCCCCOc2ccc(C(=N)N)cc2)cc1`, which growth inhibition is on record?
A: The growth inhibition was 45%.

Q: With `Cc1c(-c2ccccc2)oc2c(C(=O)OCCN3CCCCC3)cccc2c1=O` as the compound, how does the growth inhibition read?
A: The growth inhibition was -0.209%.

Q: For `O=P(O)(O)C(Cl)(Cl)P(=O)(O)O`, which growth inhibition is on record?
A: The growth inhibition was 0.894%.

Q: With `CCOC(=O)c1c(CSc2ccccc2)n(C)c2cc(Br)c(O)c(CN(C)C)c12` as the compound, how does the growth inhibition read?
A: The growth inhibition was -4.36%.

Q: `O=C(O)c1cc(=O)c2ccccc2o1` was tested. Which growth inhibition did it give?
A: The growth inhibition was 0.468%.

Q: Which growth inhibition does the source give for `O=C(Nc1cccc2c(=O)cc(-c3nnn[nH]3)oc12)c1ccc(OCCCCc2ccccc2)cc1` here?
A: Its growth inhibition is 2.11%.

Q: For `CC(C(=O)O)c1cccc(Oc2ccccc2)c1` (centres undefined), which growth inhibition is on record?
A: Its growth inhibition is -2.87% and -3.43%.

Q: How did the growth inhibition turn out when `CC(C[N+](C)(C)C)OC(N)=O` (centres undefined) was run?
A: Its growth inhibition is -1.69%.

Q: Which growth inhibition does the source give for `CC1(C)O[C@@H]2C[C@H]3[C@@H]4C[C@H](F)C5=CC(=O)C=C[C@]5(C)[C@@]4(F)[C@@H](O)C[C@]3(C)[C@]2(C(=O)CO)O1` here?
A: Its growth inhibition is 1.18%.

Q: For `CC(=O)OCC(=O)[C@@]1(O)CC[C@H]2[C@@H]3CCC4=CC(=O)CC[C@]4(C)[C@H]3C(=O)C[C@@]21C`, which growth inhibition is on record?
A: Its growth inhibition is -5.64%.

Q: With `C[C@@]12C[C@@]3(O)O[C@@H](O1)[C@]1(COC(=O)c4ccccc4)[C@H]3C[C@@]12O[C@@H]1O[C@H](CO)[C@@H](O)[C@H](O)[C@H]1O` as the compound, how does the growth inhibition read?
A: The growth inhibition was -1.25%.

Q: How did the growth inhibition turn out when `Cc1ccc(-n2[nH]c(C)c(N=Nc3cccc(-c4cccc(C(=O)O)c4)c3O)c2=O)cc1C` was run?
A: Its growth inhibition is -2.64%.

Q: For `CCOC(=O)c1ccc(C#Cc2ccc3c(c2)C(C)(C)CCS3)nc1`, which growth inhibition is on record?
A: The growth inhibition was 8.53%.

Q: For `CN1C(C(=O)Nc2ccccn2)=C(O)c2sc(Cl)cc2S1(=O)=O`, which growth inhibition is on record?
A: Its growth inhibition is -7.21%.

Q: `CC[C@H]1OC(=O)[C@H](C)[C@@H](O[C@H]2C[C@@](C)(OC)[C@@H](O)[C@H](C)O2)[C@H](C)[C@@H](O[C@@H]2O[C@H](C)C[C@H](N(C)C)[C@H]2O)[C@](C)(O)C[C@@H](C)C(=O)[C@H](C)[C@@H](O)[C@]1(C)O` was tested. Which growth inhibition did it give?
A: Its growth inhibition is 1.14%.

Q: With `Clc1ccccc1CN1CCc2sccc2C1` as the compound, how does the growth inhibition read?
A: Its growth inhibition is 0.722%.

Q: For `CC(C)OC(=O)C(C)(C)Oc1ccc(C(=O)c2ccc(Cl)cc2)cc1`, which growth inhibition is on record?
A: Its growth inhibition is 1.24%.

Q: For `Clc1ccc(C(c2ccccc2Cl)C(Cl)Cl)cc1` (centres undefined), which growth inhibition is on record?
A: The growth inhibition was -1.24%.

Q: `C=CCNC(N)=S` was tested. Which growth inhibition did it give?
A: The growth inhibition was -1.24%.

Q: `Clc1cccc(Cl)c1NC1=NCCN1` was tested. Which growth inhibition did it give?
A: The growth inhibition was 0.943%.

Q: How did the growth inhibition turn out when `CC(C)(C)CC(C)(C)c1ccc(OCCOCC[N+](C)(C)Cc2ccccc2)cc1` was run?
A: The growth inhibition was 47.1%.

Q: For `CN(C)CCCN1c2ccccc2CCc2ccc(Cl)cc21`, which growth inhibition is on record?
A: Its growth inhibition is 7.66%.

Q: `O=C(NCCN1CCOCC1)c1ccc(Cl)cc1` was tested. Which growth inhibition did it give?
A: Its growth inhibition is -0.786%.

Q: For `Cc1onc(-c2c(Cl)cccc2Cl)c1C(=O)N[C@@H]1C(=O)N2[C@@H]1SC(C)(C)[C@@H]2C(=O)O`, which growth inhibition is on record?
A: The growth inhibition was 1.41%.

Q: For `C[C@](N)(Cc1ccc(O)c(O)c1)C(=O)O`, which growth inhibition is on record?
A: The growth inhibition was -0.812%.

Q: For `CN(C)CCCC1(c2ccc(F)cc2)OCc2cc(C#N)ccc21` (centres undefined), which growth inhibition is on record?
A: Its growth inhibition is 1.18%.

Q: For `CNCCC(Oc1ccc(C(F)(F)F)cc1)c1ccccc1` (centres undefined), which growth inhibition is on record?
A: The growth inhibition was 1.62%.

Q: `O=C([O-])C(O)[C@H](O)[C@@H](O)[C@H](O)[C@H](O)CO.O=C([O-])C(O)[C@H](O)[C@@H](O)[C@H](O)[C@H](O)CO.[Ca+2]` (some centres undefined) was tested. Which growth inhibition did it give?
A: The growth inhibition was 0.563%.

Q: Which growth inhibition does the source give for `Cc1c(C(=O)NN2CCCCC2)nn(-c2ccc(Cl)cc2Cl)c1-c1ccc(Cl)cc1` here?
A: Its growth inhibition is -1.46%.

Q: `CC(=O)N1CCN(c2ccc(OCC3COC(Cn4ccnc4)(c4ccc(Cl)cc4Cl)O3)cc2)CC1` (centres undefined) was tested. Which growth inhibition did it give?
A: The growth inhibition was 13.7%.

Q: Which growth inhibition does the source give for `CC(C)(Oc1ccc(CCNC(=O)c2ccc(Cl)cc2)cc1)C(=O)O` here?
A: The growth inhibition was 0.843%.

Q: Which growth inhibition does the source give for `O=C1[C@@H]2[C@H]3CC[C@H](C3)[C@@H]2C(=O)N1C[C@@H]1CCCC[C@H]1CN1CCN(c2nsc3ccccc23)CC1` here?
A: The growth inhibition was -0.0151%.

Q: With `CC(C)(Oc1ccc(Cl)cc1)C(=O)O` as the compound, how does the growth inhibition read?
A: Its growth inhibition is 0.614%.

Q: Which growth inhibition does the source give for `Cc1cc(C)nc(NS(=O)(=O)c2ccc(N)cc2)n1` here?
A: Its growth inhibition is -1.47%.

Q: How did the growth inhibition turn out when `Cc1cnc(NC(=O)C2=C(O)c3ccccc3S(=O)(=O)N2C)s1` was run?
A: The growth inhibition was -3.44%.

Q: With `CNC(=O)c1ccc(N2C(=S)N(c3ccc(C#N)c(C(F)(F)F)c3)C(=O)C2(C)C)cc1F` as the compound, how does the growth inhibition read?
A: Its growth inhibition is 1.84%.

Q: `COc1cc2c(cc1Cc1cccc(Cl)c1F)c(=O)c(C(=O)O)cn2[C@H](CO)C(C)C` was tested. Which growth inhibition did it give?
A: Its growth inhibition is 9.68%.

Q: How did the growth inhibition turn out when `C=C1CC[C@H](O)C/C1=C/C=C1\CCC[C@]2(C)[C@@H]([C@H](C)/C=C/[C@H](C)C(C)C)CC[C@@H]12` was run?
A: The growth inhibition was 3.53%.

Q: Which growth inhibition does the source give for `CC(C)(C)c1ccc(C(O)CCCN2CCC(C(O)(c3ccccc3)c3ccccc3)CC2)cc1` (centres undefined) here?
A: The growth inhibition was -0.418%.
